JMJD2A Tudor: inhibitors of human JMJD2A Tudor domain. Potency, µM (highest dose often 114 µM), for the others: top-dose activity change, negative = inhibition, usual class: inhibitors. AID 504339. 390,000 tested, 4.4% active. AlphaScreen JMJD2A-Tudor / H3K4me3 peptide binding; also: % is scaled to controls: 0 for no effect and ±100 for the full control effect; nearly all actives have a fitted effect of over 50% in size
G9a inh: blocks human histone lysine methyltransferase G9a; Q96KQ7; G9a H3K9 monomethylation, AlphaScreen, 2 h; Potency, µM (titrated, usually from 102 µM), for the others: at the top dose activity, negative = inhibition, hits mostly inhibitors; 350,000 tested, 8.8% active; AID 504332; also: % is scaled to controls: 0 for no effect and ±100 for the full control effect; nearly all actives have a fitted effect of over 75% in size
Target sequence (Q96KQ7 913-1193 limits assumed): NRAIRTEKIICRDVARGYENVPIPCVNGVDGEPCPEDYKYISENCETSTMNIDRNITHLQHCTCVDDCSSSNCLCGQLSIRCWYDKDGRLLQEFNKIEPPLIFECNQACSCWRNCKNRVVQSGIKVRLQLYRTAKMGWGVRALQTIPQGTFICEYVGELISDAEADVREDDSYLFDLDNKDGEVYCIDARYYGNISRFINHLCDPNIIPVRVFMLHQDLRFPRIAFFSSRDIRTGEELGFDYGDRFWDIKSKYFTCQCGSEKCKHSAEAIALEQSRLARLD
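Readings reflect AlphaScreen signal from monomethyl-H3K9 antibody detection. HMT at 20 nM; substrate b-H3K9 500 nM; cofactor SAM 20 uM; 2 h RT reaction; compounds tested as titrations in qHTS with 15 min preincubation.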
BAZ2B inh: blocks human BAZ2B | Q9UIF8 | AlphaScreen BAZ2B-H3K14Ac peptide displacement | Potency, µM (top dose mostly 114 µM), for inactives: top-dose activity change, negative = inhibition, actives largely listed as inhibitors | 360,000 tested, 4.4% active; also: % is scaled to controls: 0 for no effect and ±100 for the full control effect; nearly all actives have a fitted effect of over 60% in size
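AlphaScreen displacement: compounds (up to 110uM) incubated 30 min at room temperature with a preformed 50 nM BAZ2B/50 nM biotinylated H3K14Ac peptide complex in PBS pH 7.4 with Tween-20. Donor and acceptor beads at 10 ug/mL final added, 20 min light-protected before reading.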
L3MBTL1 inh: L3MBTL1 (human) inhibition | AID 485360 | 230,000 tested, 0.66% active | Potency, µM (titrated, usually from 57.1 µM), inactives show at the highest dose activity, negative = inhibition, hits mostly inhibitors | AlphaScreen L3MBTL1–H3K9me1 peptide binding; also: % is scaled to controls: 0 for no effect and ±100 for the full control effect; nearly all actives have a fitted effect of over 60% in size
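First, the protein-peptide complex forms for 30 min at room temperature (L3MBTL1 50 nM, biotinylated H3K9me1 peptide 75 nM). Next, compounds are pin-transferred and incubated 30 min. Finally, AlphaScreen beads are added and read after 30 min.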
Sfp PPTase inh: Sfp phosphopantetheinyl transferase inhibition; Biochemical Sfp PPTase activity, qHTS; 310,000 tested, 3.5% active; Potency, µM, without a hit: largest response in the series, negative = inhibition, usual class: inhibitors; Q9F4F7;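 also: the enzyme is Sfp with the accession as filed and its product quenches rhodamine fluorescence; 0% = enzyme reaction without inhibitor and -100% = no enzyme wells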
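Step 1, compound plus 15 nM Sfp-PPTase, 15 min, room temperature. Step 2, add rhodamine-CoA (5 uM) and BHQ-2-YbbR (12.5 uM). Step 3, read 525/598 nm fluorescence at 0 and 30 min.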
HP1b binding inh: HP1-beta chromodomain-methylated histone interaction inhibition; P83916; AlphaScreen HP1-beta / biotin-H3K9me3 peptide binding; Potency, µM (highest dose often 114 µM), without a hit: at the top dose activity change, negative = inhibition, hits mostly inhibitors; 390,000 tested, 0.56% active; AID 540317; also: nearly all actives have a fitted effect of over 70% in size
Target sequence (P83916 whole entry, looked up): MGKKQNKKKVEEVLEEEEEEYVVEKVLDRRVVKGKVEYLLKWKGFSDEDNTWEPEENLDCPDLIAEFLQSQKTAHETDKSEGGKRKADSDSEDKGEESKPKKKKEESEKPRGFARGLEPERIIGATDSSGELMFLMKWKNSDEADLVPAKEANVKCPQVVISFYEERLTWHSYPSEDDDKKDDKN
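AlphaScreen: HP1-beta (50 nM) preformed 30 min with biotin-H3(1-18)K9me3 peptide (50 nM) in PBS pH 7.4, 0.01% Tween-20. Compound added for 30 min at RT, then streptavidin donor/nickel chelate acceptor beads (10 ug/mL) for 30 min.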
* hit, by the source's call; ? = inconclusive; / = no result shown; ! = not confirmed by another sample; [ ] = remark or other dose. Compounds with a hit are over-represented: about 12% of the library has one in this group of screens. Calls follow the shape of the dose curve; as a rule, active = well fitted curve in the direction sought with a large enough effect; inconclusive = small, poorly fitted or top-dose-only effect, or another doubt; inactive = no such curve, though single readings can be large; an effect the other way counts as inactive or inconclusive. Potency is read from the fitted curve at half-maximal effect.

SMILES	JMJD2A Tudor	G9a inh	BAZ2B inh	L3MBTL1 inh	Sfp PPTase inh	HP1b binding inh
O=C(O)CNCP(=O)(O)O	/	/	/	/	-2%	/
COc1ccc(N2CCN(C(=O)C3CCCN(S(=O)(=O)c4ccc5c(c4)CCCN5C(C)=O)C3)CC2)cc1 (stereo not drawn)	?	?	?	/	/	5%[57 µM]
Cn1c(-c2ccccc2)c(P(=S)(c2ccccc2)c2ccccc2)c2ccccc21	-15%	/	/	/	/	/
CC[C@@H]1CN2CCc3cc(OC)c(OC)cc3[C@H]2C[C@@H]1C[C@@H]1NCCc2cc(O)c(OC)cc21	/	-1%[21.5 µM]	/	/	2%	/
CCCCOc1ccc(C(C)=O)cc1Cc1c(O)[nH]c(=S)[nH]c1=O	-30%	-7%[0.501 µM]	-3%	2%[2.29 µM]	?	6%
O=C(Cn1c(=O)oc2cc(S(=O)(=O)N3CCCC3)ccc21)Nc1cccc(C(F)(F)F)c1	-11%	-34%[59 µM]	29%	51%	2%	12%
COC(=O)C12CC3=CCC4C(=O)N(c5ccccc5)C(=O)C4C3Cc3ccccc3[C@@H]1CNC2=O (stereo partly drawn)	/	/	/	/	-15%	/
CCCCC/C=C\C/C=C\C/C=C\C/C=C\CCCC(=O)OCCN	/	?	/	/	63µM*	/
COc1cccc(CN2CCNCC2)c1	-10%	79µM*	-6%	16%	-2%	37%
Cc1ccc(N2C(=O)NC(=O)C(CCc3ccccn3)(Cc3cccc(Cl)c3Cl)C2=O)cc1 (stereo not drawn)	-9%	-13%	2%	-3%	8%	4%
CN1C(=O)C(Cc2ccccc2)C(=O)N(C)C1=O	-19%	/	/	/	/	18%
C(=C\c1ccccc1)/CN1CCN(CCOC(c2ccccc2)c2ccccc2)CC1	/	11µM*	/	/	56µM*	/
C[C@@H]1CC[C@H]2[C@H](C)[C@H]3CC[C@@]4(O)[C@@H]5CC(=O)[C@H]6CC(=O)CC[C@]6(C)[C@H]5C[C@H]4[C@@H]3CN2C1	/	/	/	/	34%	/
CN(CC(=O)N[C@H](CO)Cc1ccccc1)C(=O)[C@H](CCS(C)=O)NC(=O)[C@@H](N)Cc1ccc(O)cc1 (stereo partly drawn)	/	44%[59 µM]	/	/	15%	/
O=C(CNC(=O)c1ccccc1)NCC(=O)OCC(=O)c1ccc([N+](=O)[O-])cc1	13%	8.9µM*	-4%	13%	28µM*	36%
CC(C)[C@@]1(NC(=O)[C@@H]2C[C@H]3c4cccc5[nH]cc(c45)C[C@@H]3N(C)C2)O[C@@]2(O)[C@H]3CCCN3C(=O)[C@H](Cc3ccccc3)N2C1=O	/	/	/	/	8%	/
CCN(CC)C(=O)CN1CCN(c2ccccc2F)CC1	8.9µM*	32µM*	?	-7%	-20%	?
O=C1NC(=O)N(Cc2ccccc2)C(=O)/C1=C\C=C\c1ccco1	?	?	?	/	-26%	?
Fc1ccc(CCNCc2ccccc2Cl)cc1	3%	2%[12.7 µM]	4%	/	8%	40%
Cc1nn(-c2ccccc2)c2c1C(c1ccc(F)cc1F)C(C#N)=C(N)O2 (stereo not drawn)	-36%	-31%[59 µM]	?	-4%	3%	0%
Cc1cc(OC(C)C(=O)NCc2cccnc2)c2c3c(c(=O)oc2c1)CCC3 (stereo not drawn)	89µM*	37%	-8%	/	13%	95%
COc1ccc(C2=NCC(=O)N(CC(=O)NCc3ccco3)c3sc4c(c32)CCCC4)cc1OC	-34%	16µM*	-38%	-8%	50µM*	-4%
O=C(CO)C(O)C(O)C(O)CO (stereo not drawn)	56µM*	4%[12.7 µM]	8%	3%	5%	13%
c1ccc(N2CCC3(CCNCC3)CC2)cc1	/	-3%[12.7 µM]	/	/	?	/
NC(CP(=O)(O)O)C(=O)O (stereo not drawn)	/	27µM*!	/	/	?	/
SMILES	JMJD2A Tudor	G9a inh	BAZ2B inh	L3MBTL1 inh	Sfp PPTase inh	HP1b binding inh
C=CCn1cc(C=C2C(=O)NC(=O)NC2=O)c2ccccc21	?	-43%	-7%	/	-6%	17%[57 µM]
CC(CCC(=O)O)C1CCC2C3C(=O)CC4CC(=O)CC[C@@]4(C)C3CC(=O)[C@]12C (stereo partly drawn)	/	-6%[2.33 µM]	/	/	8%	/
CCC(C)C1O[C@]2(C=CC1C)CC1CC(C/C=C(\C)[C@H](OC3CC(OC)C(O[C@H]4CC(OC)[C@@H](O)C(C)O4)C(C)O3)[C@@H](C)/C=C/C=C3\COC4C(O)C(C)=C[C@H](C(=O)O1)[C@@]34O)O2 (stereo partly drawn)	/	-31%[2.33 µM]	/	/	14%	/
CC12CCCCC1N(O)CN2O (stereo not drawn)	?	7.9µM*	4%	3%	-7%	46%
CC(=O)Nc1nc(CCl)cs1	-30%	20µM*	-19%	/	-6%	32%
C[C@@H]1O[C@@H](O[C@H]2C[C@@H](O)[C@@]3(CO)[C@H]4[C@H](O)C[C@]5(C)[C@@H](C6=CC(=O)OC6)CC[C@]5(O)[C@H]4CC[C@@]3(O)C2)[C@@H](O)[C@H](O)[C@H]1O	/	21%[59 µM]	/	/	8%	/
COc1cccc(-n2c(CN3CCOCC3)nc3ccc([N+](=O)[O-])cc3c2=O)c1	-17%	45µM*	-7%	/	?	12%
C#C[C@]1(O)CC[C@H]2[C@@H]3CCC4=CC(=O)CCC4(C)[C@H]3CCC21C (stereo partly drawn)	/	-30%[59 µM]	/	/	30%	/
CN(C)c1ccc(C=C2C(=O)NC(=O)NC2=O)cc1	-1%	/	/	/	/	1%[57 µM]
Cc1cc(C=C2C(=O)NC(=O)NC2=O)c(C)n1-c1cccnc1	-25%	-13%[12.7 µM]	-2%	/	-13%	10%
Cc1ccsc1/C=C1\C(=O)NC(=S)N(C)C1=O	89µM*	7.9µM*	?	-11%	20µM*	6%
COc1ccc(/C=C2\C(=O)NC(=S)N(C)C2=O)cc1C	4µM*	/	?	1%	18µM*	8.9µM*
Brc1cc2c(cc1CN1CCN(c3ccccc3)CC1)OCCO2	?	?	?	/	1%	-11%[57 µM]
COc1ccc(C2SCC(=O)Nc3c2c(=O)[nH]n3C2CCCCCC2)cc1 (stereo not drawn)	-15%	71µM*	14%	-8%	-13%	26%
CCOc1ccc(CCNC(=O)c2cc3c(-c4ccc(OC)c(OC)c4)nn(C)c3s2)cc1OCC	?	?	/	/	/	9%
Cc1cccc(OCC(=O)N2CCN(Cc3ccc4c(c3)OCO4)CC2)c1	?	10µM*	50µM*	9%	-28%	?
Cc1ccccc1CC(=O)N(CCN(C)C)CC1CCCN(Cc2ccccc2F)C1 (stereo not drawn)	-16%	-3%	-4%	1%	12%	31%

Bioassay records deposited in PubChem by National Center for Advancing Translational Sciences (NCATS).
